Screen size: about 52,000 sequences; about 210 (0.4%) were called active. The entries come from a sample that favours actives as a whole. Unmarked numbers belong to inactive results.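 The calls were made as follows: active = gene whose silencing raises cell survival under the drug, median off-target-corrected z-score across its silencing RNAs 2 or more; inactive = the rest.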
Assay: Resistance to Poly (ADP-Ribose) Polymerase inhibitor: Gene Identification via Genome-wide siRNA Screen
Conditions: mouse BRCA2 R2336H ES cells, olaparib, CellTiter-Glo viability; active compounds read high
Summary of the method: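 Genome-wide siRNA screen (3 siRNAs/gene, 20 nM) in mouse ES cells carrying hypomorphic BRCA2 R2336H; olaparib 500 nM added 48 h post-transfection, CellTiter-Glo viability 72 h later. Normalized to plate-median negative control; MAD z-scores, gene median, seed-adjusted.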

Row | Sequence | z-score
1 | GGGUCCAUUGUCAAUGUCUTT against Cbr2 | -0.721
2 | GGAACAUUACAAAAGCUCUTT against Slfn1 | -0.715
3 | GUCAUCAAACUAGGUGCUGTT against Olfr584 | 5.09 (active)
4 | GGAUCACUACCAUGAAAACTT against Bace1 | -0.551
5 | GGAAGCAGAAUUGUAAAGATT against Bid3 | 2.41 (active)
6 | GGGACUUUCAUAAUGCCAGTT against Snip1 | 0.733
7 | GGGUUUUGUGUAAAAGGUUTT against Olfr584 | 1.72 (active)
8 | CGGGAACUCACCGAAAAGATT against 4921521N14Rik | 0.566
9 | GGCAAAGAUCGCAUCUUAATT against Eif2c2 | 0.222
10 | GCAUUAUGACUCUAAUAGCTT against Olfr60 | 0.536
11 | GGCUCAUCAAAGGAAGAAATT against Araf1 | 1.44 (active)
12 | CCCAGCUAUGCGAUCUUAATT against 1300003B13Rik | -1.51
13 | GGAGAGAACUGGAAGAGAGTT against 0610040D20Rik | -2.18
14 | GGAACUGAUAACCAGCCAGTT against 1700029B21Rik | -0.44
15 | GGUGACAAUAAAAUGGUGATT against Fabp1 | 0.496
16 | CCUUAGUUAGAAAUGUUGATT against Xkh | 0.357
17 | GGCCUCCAGAAACAACUCGTT against Ndst2 | 1.44
18 | GCUUGGAAGACUGUAAACUTT against 4921521K07Rik | 0.958
19 | GGAAGUGUUUGAUGUCUUATT against Stk4 | -1.1
20 | GGCAGUGGCUUGGAUAAAUTT against 5730457F11Rik | 2.83 (active)
21 | GGAAGAGAGGACCAUGAAGTT against Usp18 | 2.69 (active)
22 | GUCACUUGGCUUCCAUUGATT against Olfr510 | 1.19 (active)
23 | GCCACCUCUUAUGAGGCUUTT against D630045E04Rik | -1.04
24 | GGCCAAUGAUGAUAACAAATT against Catnd2 | 0.564
25 | GGGCCUUUGGAUGUUGCUATT against Abcc10 | 1.24
26 | GGGAAAUGUGUGUUAUCUGTT against Rnf126 | 1.17

Row | Sequence | z-score
27 | CCUUAAUAAACUAUGCUGCTT against 2810439M11Rik | -1.83
28 | GGAGGAGAGGUACAAACGGTT against Cxxc1 | -1.2
29 | GGAAGAAUUGAACCACAGGTT against Papolg | 0.756
30 | GGCUAUAUCAAUGAAUUUGTT against Polr3b | 0.129
31 | AUUCUGAACACUCCUCGGATT against C630041L24Rik | -0.69
32 | GGGUGCUUAAUAAACAUAATT against Slc22a8 | 1.12
33 | CGAAGGACAAAAUAUCAGCTT against 4930517G15Rik | -0.16
34 | GGAUAACCUUAACUUCUGATT against 2810449C13Rik | 2.16
35 | GCUAUCAACAAUCUUCGAATT against Azi1 | 0.37
36 | GGUGAAGCUGAAACAACAUTT against BC020002 | 0.323
37 | GCAAAAAUUAUGCAGAGCATT against Olfr1443 | 2.55
38 | GGCACCUAAAUUCUUGAAUTT against Hspb6 | -0.361
39 | CGUUUUCCACAAAGCAAAATT against Olfr1465 | 0.0226
40 | GGUAGUGUUAACUAUAUGGTT against Hmgb3 | 1.85 (active)
41 | GGAAGACCGUACUAUGUUUTT against Gtl2 | -2.38
42 | GGAAGAGAUGGAAUUAUUGTT against Sh3bp5 | -0.737
43 | GGCAAAAGUGGUUAUUGAATT against Itga6 | 3.02 (active)
44 | GACGGUGGGACUCACUGUUTT against Ors6 | -0.403
45 | GCAUUUCUUUCUUGCCUUCTT against Olfr1276 | 0.613
46 | GGAUAGUAACGGAAACUUGTT against Usp25 | 2.49
47 | CCUAUUUUUUCUCCACUGATT against Sntg1 | -0.718
48 | GGAAGAAAUGGACCAGCUGTT against Brp16 | -1.27
49 | GGCACAGGGACCAUUGUUGTT against Hsd17b1 | 2.34 (active)
50 | GCCUUACUCUCUCAGUCCUTT against D930018N13 | -1.82
51 | GCUUGACCCUACACUACAGTT against Olfr1121 | 1.25
52 | GGAACAGUCUGAAAUACACTT against Usp18 | 0.039 (active)

Source: PubChem BioAssay AID1347423 (Functional Genomics Laboratory (NCATS/FGL), 2020)
